L3MBTL1 inh: blocks human L3MBTL1. Q9Y468. AlphaScreen L3MBTL1–H3K9me1 peptide binding. Potency, µM (doses to about 57.1 µM), for inactives: top-dose activity, negative = inhibition, most hits filed as inhibitors. hit rate 0.66% among 230,000; note: % is set by controls: 0 for no effect and ±100 for the full control effect; nearly all actives have a fitted effect of over 60% in size
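L3MBTL1 50 nM + b-AHA-H3(1-15)K9me1 75 nM, 30 min RT; compound added, 30 min RT; streptavidin donor/Ni-chelate acceptor beads 10 ug/mL each final, 30 min RT dark; AlphaScreen read.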
Sfp PPTase inh: inhibitors of Bacillus subtilis Sfp phosphopantetheinyl transferase; hit rate 3.5% among 310,000; AID 1490; Biochemical Sfp PPTase activity, qHTS; Potency, µM, inactives show largest response in the series, negative = inhibition, actives largely listed as inhibitors; Q9F4F7;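 note: the enzyme is Sfp with the accession as filed and its product quenches rhodamine fluorescence; 0% = enzyme reaction without inhibitor and -100% = no enzyme wells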
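Buffer: 50 mM Hepes-Na pH 7.6, 10 mM MgCl2, 0.01% Nonidet P-40, 0.01% BSA. Enzyme 15 nM, pre-exposed to compound 15 min; substrates then added and fluorescence change tracked over 30 min.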
BAZ2B inh: BAZ2B (human) inhibition | Q9UIF8 | AlphaScreen BAZ2B-H3K14Ac peptide displacement | Potency, µM (highest dose often 114 µM), without a hit: top-dose activity change, negative = inhibition, actives largely listed as inhibitors | hit rate 4.4% among 360,000 | AID 504333; note: % is set by controls: 0 for no effect and ±100 for the full control effect; nearly all actives have a fitted effect of over 60% in size
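Protein-peptide AlphaScreen: BAZ2B 50 nM, b-H3K14Ac 50 nM, 1x PBS pH 7.4 + 0.01% Tween-20. Preincubation 30 min RT; cpd 30 min RT (top 110 uM); beads 20 min RT, light-protected.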
HP1b binding inh: blocks HP1-beta chromodomain binding to methylated histone tails; AlphaScreen HP1-beta / biotin-H3K9me3 peptide binding; P83916; AID 540317; Potency, µM (series often up to 114 µM), without a hit: top-dose activity change, negative = inhibition, most hits filed as inhibitors; hit rate 0.56% among 390,000; note: nearly all actives have a fitted effect of over 70% in size
Target sequence (P83916 whole entry, looked up): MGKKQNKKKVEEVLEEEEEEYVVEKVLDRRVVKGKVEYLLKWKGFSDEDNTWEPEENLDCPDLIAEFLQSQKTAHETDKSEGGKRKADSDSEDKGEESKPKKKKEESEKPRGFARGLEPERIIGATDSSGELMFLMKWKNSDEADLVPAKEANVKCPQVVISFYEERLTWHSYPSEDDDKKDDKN
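AlphaScreen: HP1-beta (50 nM) preformed 30 min with biotin-H3(1-18)K9me3 peptide (50 nM) in PBS pH 7.4, 0.01% Tween-20. Compound added for 30 min at RT, then streptavidin donor/nickel chelate acceptor beads (10 ug/mL) for 30 min.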
JMJD2A Tudor inh: inhibitors of human JMJD2A Tudor domain | O75164 | AlphaScreen JMJD2A-Tudor / H3K4me3 peptide binding | Potency, µM (series often up to 114 µM), for the others: at the highest dose activity change, negative = inhibition, hits mostly inhibitors | hit rate 4.4% among 390,000 | AID 504339; note: % is set by controls: 0 for no effect and ±100 for the full control effect; nearly all actives have a fitted effect of over 50% in size
G9a block: blocks human histone lysine methyltransferase G9a; G9a H3K9 monomethylation, AlphaScreen, 2 h; Potency, µM (highest dose often 102 µM), for the others: at the highest dose activity, negative = inhibition, usual class: inhibitors; hit rate 8.8% among 350,000; AID 504332; note: % is set by controls: 0 for no effect and ±100 for the full control effect; nearly all actives have a fitted effect of over 75% in size
Target sequence (Q96KQ7 913-1193 limits assumed): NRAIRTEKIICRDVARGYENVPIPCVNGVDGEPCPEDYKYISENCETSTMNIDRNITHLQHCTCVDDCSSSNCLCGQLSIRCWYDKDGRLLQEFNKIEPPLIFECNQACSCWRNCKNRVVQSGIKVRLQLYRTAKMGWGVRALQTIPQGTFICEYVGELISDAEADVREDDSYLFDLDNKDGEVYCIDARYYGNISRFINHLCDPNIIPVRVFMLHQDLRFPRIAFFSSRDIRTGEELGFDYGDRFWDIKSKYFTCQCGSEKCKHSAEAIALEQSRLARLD
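Methyltransferase reactions run at room temperature for 2 h (20 nM enzyme, 500 nM biotin-H3K9 peptide, 20 uM SAM) after a 15 min compound preincubation; product detected by AlphaScreen beads and anti-H3K9me1 antibody.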
Starred values were filed as active, the others as inactive; ? = inconclusive; / = no result shown; [ ] = dose if it differs, or a comment. This is a sample that favours compounds with a hit; in the whole collection about 12% have one here. Calls come from the whole dose curve; as a rule, active = well fitted curve in the direction sought with a large enough effect; inconclusive = small, poorly fitted or top-dose-only effect, or another doubt; inactive = no such curve, though single readings can be large; an effect the other way counts as inactive or inconclusive. Potency is the fitted concentration of half-maximal effect.

SMILES	L3MBTL1 inh	Sfp PPTase inh	BAZ2B inh	HP1b binding inh	JMJD2A Tudor inh	G9a block
Cc1ccc(CNC(=O)C2CCN(S(=O)(=O)c3ccc(F)cc3)CC2)cc1	/	/	-1%	15%	4%	12%[59 µM]
O=C(CNc1ccc(F)cc1)N/N=C/c1c(O)ccc2ccccc12	/	6%	-11%	25%	-16%	-4%
CSc1ccc(-c2nc(O)c3cnccn23)cc1	-4%	-3%	-23%	20%	-10%	40µM*
CC(/C=C1\SC(=S)N(CCC(=O)Nc2cccc(C(=O)O)c2)C1=O)=C\c1ccccc1	/	-10%	56µM*	71µM*	?	45µM*
O=C(OCC(=O)c1ccc(Cl)cc1Cl)c1ccccn1	?	/	/	28%	40µM*	/
FC(F)(F)c1ccc(/C=N/N2CCN(Cc3ccccc3)CC2)cc1	-11%	14%	?	?	?	?
Cc1csc(N/N=C/c2ccc([N+](=O)[O-])cc2)n1	-9%	-6%	-9%	29%	-27%	-2%[59 µM]
N#CC(c1ccc(Cl)cc1)c1ccc2c(C(F)(F)F)cc(C(F)(F)F)nc2n1 (stereo not given)	/	11%	32µM*	8.9µM*	50µM*	11µM*
Cc1ccccc1C(=O)Nc1cccc(NC(=O)c2ccc(C(C)(C)C)cc2)c1	/	/	-4%	20%	-17%	-43%[59 µM]
COc1ccccc1NS(=O)(=O)c1cc(NC(=O)C2CC2)ccc1N1CCOCC1	10%	-4%	-35%	/	/	8.9µM*
Nc1nc(N)nc(-c2ccc(Oc3ccccc3)cc2)n1	/	15%	-5%	4%	-17%	0%[12.7 µM]
CN1CCCC(OC(=O)COc2ccccc2)C1 (stereo not given)	3%	5%	-4%	11%	-5%	50µM*
Cc1ccccc1-n1c(=O)cc(N2CCc3ccccc32)[nH]c1=O	-3%	56µM*	20%	21%	-17%	19%[59 µM]
COc1ccc(N2C3=C(CC4=C2CC(C)(C)CC4=O)C(=O)CC(C)(C)C3)cc1	2%	18µM*	0%	-5%	?	?
COC(=O)N1CCC2(CCCN(C(=O)Nc3ccccc3)C2)CC1	/	6%	/	/	/	-1%[12.7 µM]
O=S(=O)(c1ccc2ccccc2c1)N1CCCCCC1	48%	?	-4%	115%	-4%[11.4 µM]	/
COc1ccc(OCc2nnc(SCC(=O)N(C)Cc3ccccc3)n2N)cc1	-6%	25µM*	/	?	?	7.1µM*
COC(=O)c1ccccc1C[C@]1(C(=O)OC)C=C[C@H](C)[C@@H](c2ccccc2)N1C(=O)C(F)(F)F	/	-19%	/	/	/	/
CCCNC(=O)c1ccc2c(c1)sc1nc(-c3ccc(C)cc3)cn12	/	/	-2%	35%	-6%	3%[59 µM]
COc1cccc(OC)c1C(=O)OCCCOC(=O)c1c(OC)cccc1OC	/	6%	-11%	5%	-12%	?
O=C(Nc1ccc2[nH]ncc2c1)c1ccccc1Cl	/	6%	-6%	37%	3%	/
CCCOC(=O)c1c(-c2ccc(C)cc2C)csc1NC(=O)C1C2CCC(O2)C1C(=O)O (stereo not given)	3%	?	-6%	?	71µM*	13µM*
CCCCNC(=O)c1cc2c(-c3ccc(Cl)cc3)nn(C)c2s1	/	15%	-5%	56%	-3%	19%
COc1cc([N+](=O)[O-])ccc1NC(=O)/C=C/C(=O)O	/	-25%	6%	14%	-16%	50µM*
Cc1cnc(C(=O)Nc2ccccc2-n2cccc2)cn1	?	45µM*	-11%	5%	?	?
SMILES	L3MBTL1 inh	Sfp PPTase inh	BAZ2B inh	HP1b binding inh	JMJD2A Tudor inh	G9a block
O=C(c1cc(-c2ccc(O)cc2)on1)N1CCN(c2ccccc2)CC1	/	-2%	?	-22%	56µM*	-4%[59 µM]
COc1cc(OC)nc(NC(=O)CN2CCN(c3ccc(F)cc3)CC2)n1	6%	23%	9%	22%	-13%	-2%[12.7 µM]
Cc1c(Cc2ccccc2)sc(NC(=O)C(C)(C)C)c1C(N)=O	-5%[11.4 µM]	20µM*	?	?	-35%	14µM*
C=CCn1c(N)c(C(=O)NCCC2=CCCCC2)sc1=S	-16%	25µM*	40µM*	?	?	?
Cc1ccc(S(=O)(=O)N2CCOCC2)cc1NC(=O)Cn1nc(C)c([N+](=O)[O-])c1C	4%	/	-4%	30%	-12%	-5%
COCCn1nnnc1C(c1ccc(Cl)cc1)N1CCN(C(=O)c2ccco2)CC1 (stereo not given)	/	8%	-2%	42%	45µM*	56µM*
COc1ccc(-c2csc(Nc3cccc(C)n3)n2)cc1	-11%	-2%	-8%	-3%	-32%	-14%
O=C(NNc1nc2cc3c(cc2s1)OCO3)c1ccc(F)cc1	27%	28µM*	16%	3%	-20%	8.9µM*
Nc1nc2ccc(S(=O)(=O)N3CCCCC3)cc2s1	8%	10µM*	-1%	7%	-10%	6.3µM*
CCC(C)(C)NC(=O)CN(Cc1ccccc1Cl)C(=O)CCC(=O)Nc1cc(C)ccn1	2%	20µM*	-24%	25%	-13%	/
CC(=O)C(Cc1ccccc1)NC(=O)COC(=O)CCN1C(=O)C2CC=CCC2C1=O (stereo not given)	4%	/	10%	6%	-8%	-13%
CS(=O)(=O)N1CCN(c2ccccc2NC(=S)NC(=O)c2ccco2)CC1	/	/	/	10%	-14%	/

Source: PubChem BioAssay (National Center for Advancing Translational Sciences (NCATS))
